A number with no mark means an inactive call.
Tests used:
Assay in all cases: log2 ratio of Biotin-Ahx-Ub-VS probe labelling (fragment/DMSO); higher = less target engagement (more negative = stronger competition), active = hit call of the paper (q ≤ 0.05, log2 ratio ≤ -1)
Conditions in all cases: compound concentration: 200 uM; treatment time: 3 h
[1] = biological target: T1, OTUD6B (UniProt Q8N6M0)
T1 sequence (whole entry): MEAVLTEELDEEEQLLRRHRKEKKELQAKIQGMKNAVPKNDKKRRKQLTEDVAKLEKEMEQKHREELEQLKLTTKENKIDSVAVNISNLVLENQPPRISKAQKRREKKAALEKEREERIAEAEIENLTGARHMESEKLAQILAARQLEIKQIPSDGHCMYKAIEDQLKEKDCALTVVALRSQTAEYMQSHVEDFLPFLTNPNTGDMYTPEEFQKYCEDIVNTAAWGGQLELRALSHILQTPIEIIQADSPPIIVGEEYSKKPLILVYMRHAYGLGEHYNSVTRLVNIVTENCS
In short: (§1)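 Using Biotin-Ahx-Ub-VS at 0.5 µM final for 1 h, DUBs were labelled in HEK293T lysate (495 µg per sample) that had first been treated in triplicate with fragment at 200 µM or vehicle for 3 h. NeutrAvidin enrichment, LysC and trypsin digestion and diaPASEF LC-MS/MS followed. Spectronaut label-free quantities were global-median-normalised. Values are average log2 fragment/vehicle ratios by unpaired t-test, using proteins with ≥2 unique peptides.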

[2] = biological target: T2, OTUD7B (UniProt Q6GQQ9)
T2 sequence (whole entry): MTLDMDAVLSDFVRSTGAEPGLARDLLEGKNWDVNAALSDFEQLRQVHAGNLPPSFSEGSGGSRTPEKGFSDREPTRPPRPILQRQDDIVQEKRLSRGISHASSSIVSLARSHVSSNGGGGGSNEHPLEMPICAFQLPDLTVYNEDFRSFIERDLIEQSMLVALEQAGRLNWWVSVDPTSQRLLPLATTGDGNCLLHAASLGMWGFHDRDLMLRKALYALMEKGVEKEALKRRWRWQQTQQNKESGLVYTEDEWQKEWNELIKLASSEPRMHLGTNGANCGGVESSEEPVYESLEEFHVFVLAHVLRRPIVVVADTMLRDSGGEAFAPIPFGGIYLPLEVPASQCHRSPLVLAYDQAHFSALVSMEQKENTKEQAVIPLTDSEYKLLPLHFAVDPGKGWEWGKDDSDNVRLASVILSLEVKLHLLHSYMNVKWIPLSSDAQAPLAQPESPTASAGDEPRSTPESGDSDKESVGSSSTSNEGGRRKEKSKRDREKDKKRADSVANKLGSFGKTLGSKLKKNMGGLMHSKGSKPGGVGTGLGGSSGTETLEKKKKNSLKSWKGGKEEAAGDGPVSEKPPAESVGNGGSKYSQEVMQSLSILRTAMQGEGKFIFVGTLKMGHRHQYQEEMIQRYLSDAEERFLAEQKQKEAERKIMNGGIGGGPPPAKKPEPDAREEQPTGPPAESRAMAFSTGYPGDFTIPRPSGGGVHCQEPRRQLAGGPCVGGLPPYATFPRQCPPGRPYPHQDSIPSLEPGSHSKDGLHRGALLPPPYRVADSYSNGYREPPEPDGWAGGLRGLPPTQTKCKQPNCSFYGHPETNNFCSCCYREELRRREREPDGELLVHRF
In short: as §1

[3] = biological target: PRPF8 (UniProt Q6P2Q9)
In short: as §1

[4] = biological target: T3, PSMD7 (UniProt P51665)
T3 sequence (whole entry): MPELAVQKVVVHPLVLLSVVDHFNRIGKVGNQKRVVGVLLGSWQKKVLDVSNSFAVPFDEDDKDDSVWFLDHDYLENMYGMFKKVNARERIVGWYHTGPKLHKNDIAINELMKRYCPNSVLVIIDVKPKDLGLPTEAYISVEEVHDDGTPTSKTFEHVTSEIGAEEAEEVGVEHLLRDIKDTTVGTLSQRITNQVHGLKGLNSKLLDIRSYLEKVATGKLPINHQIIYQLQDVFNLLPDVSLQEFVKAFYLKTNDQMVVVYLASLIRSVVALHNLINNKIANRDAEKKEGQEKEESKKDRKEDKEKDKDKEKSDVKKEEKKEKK
In short: as §1

[5] = biological target: UCHL1 (UniProt P09936)
Chain of UCHL1 (P09936 whole entry, looked up): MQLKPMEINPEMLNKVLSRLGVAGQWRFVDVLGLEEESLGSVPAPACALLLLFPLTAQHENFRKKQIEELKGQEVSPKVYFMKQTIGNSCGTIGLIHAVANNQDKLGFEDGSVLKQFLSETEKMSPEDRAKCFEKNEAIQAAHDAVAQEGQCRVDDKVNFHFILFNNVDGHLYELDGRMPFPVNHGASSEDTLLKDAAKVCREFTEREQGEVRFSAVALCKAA
In short: as §1

[6] = biological target: T4, UCHL3 (UniProt P15374)
T4 sequence (whole entry): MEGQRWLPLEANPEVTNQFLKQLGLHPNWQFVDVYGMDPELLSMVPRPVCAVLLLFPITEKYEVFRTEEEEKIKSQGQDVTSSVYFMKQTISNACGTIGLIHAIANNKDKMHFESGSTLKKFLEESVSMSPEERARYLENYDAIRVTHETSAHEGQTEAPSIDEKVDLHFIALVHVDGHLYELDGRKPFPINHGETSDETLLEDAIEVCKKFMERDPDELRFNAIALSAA
In short: as §1

[7] = biological target: T5, UCHL5 (UniProt Q9Y5K5)
T5 sequence (whole entry): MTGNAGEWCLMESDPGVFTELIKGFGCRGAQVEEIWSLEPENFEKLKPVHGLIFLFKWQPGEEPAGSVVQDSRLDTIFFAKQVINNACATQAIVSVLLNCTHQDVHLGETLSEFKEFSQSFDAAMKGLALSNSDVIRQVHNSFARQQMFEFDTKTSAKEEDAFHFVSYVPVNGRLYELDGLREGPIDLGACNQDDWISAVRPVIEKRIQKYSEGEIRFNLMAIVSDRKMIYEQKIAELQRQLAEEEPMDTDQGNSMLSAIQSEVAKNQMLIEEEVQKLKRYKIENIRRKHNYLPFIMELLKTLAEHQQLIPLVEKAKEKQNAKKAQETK
In short: as §1

[8] = biological target: USP10 (UniProt Q14694)
Chain of USP10 (Q14694 whole entry): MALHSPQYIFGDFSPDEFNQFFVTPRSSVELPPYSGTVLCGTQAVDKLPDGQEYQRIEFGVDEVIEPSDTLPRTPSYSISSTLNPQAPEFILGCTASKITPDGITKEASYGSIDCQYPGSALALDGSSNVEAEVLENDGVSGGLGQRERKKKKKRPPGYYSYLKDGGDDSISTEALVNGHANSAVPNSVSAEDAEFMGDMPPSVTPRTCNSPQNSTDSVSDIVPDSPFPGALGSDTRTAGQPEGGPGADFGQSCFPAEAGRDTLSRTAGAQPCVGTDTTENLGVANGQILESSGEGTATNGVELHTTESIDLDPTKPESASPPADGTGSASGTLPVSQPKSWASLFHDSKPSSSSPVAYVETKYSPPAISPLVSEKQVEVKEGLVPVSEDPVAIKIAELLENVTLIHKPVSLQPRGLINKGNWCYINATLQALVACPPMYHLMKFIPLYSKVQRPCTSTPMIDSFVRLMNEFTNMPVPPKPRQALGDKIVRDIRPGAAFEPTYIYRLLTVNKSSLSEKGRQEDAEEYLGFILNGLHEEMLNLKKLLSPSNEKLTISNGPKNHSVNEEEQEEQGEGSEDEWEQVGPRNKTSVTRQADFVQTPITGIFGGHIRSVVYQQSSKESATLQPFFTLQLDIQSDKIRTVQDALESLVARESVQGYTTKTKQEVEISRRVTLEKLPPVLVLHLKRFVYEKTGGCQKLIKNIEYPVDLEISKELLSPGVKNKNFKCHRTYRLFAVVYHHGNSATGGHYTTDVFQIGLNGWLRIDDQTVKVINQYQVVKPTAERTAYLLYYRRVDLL
In short: as §1

[9] = biological target: T6, USP15 (UniProt Q9Y4E8)
T6 sequence (whole entry): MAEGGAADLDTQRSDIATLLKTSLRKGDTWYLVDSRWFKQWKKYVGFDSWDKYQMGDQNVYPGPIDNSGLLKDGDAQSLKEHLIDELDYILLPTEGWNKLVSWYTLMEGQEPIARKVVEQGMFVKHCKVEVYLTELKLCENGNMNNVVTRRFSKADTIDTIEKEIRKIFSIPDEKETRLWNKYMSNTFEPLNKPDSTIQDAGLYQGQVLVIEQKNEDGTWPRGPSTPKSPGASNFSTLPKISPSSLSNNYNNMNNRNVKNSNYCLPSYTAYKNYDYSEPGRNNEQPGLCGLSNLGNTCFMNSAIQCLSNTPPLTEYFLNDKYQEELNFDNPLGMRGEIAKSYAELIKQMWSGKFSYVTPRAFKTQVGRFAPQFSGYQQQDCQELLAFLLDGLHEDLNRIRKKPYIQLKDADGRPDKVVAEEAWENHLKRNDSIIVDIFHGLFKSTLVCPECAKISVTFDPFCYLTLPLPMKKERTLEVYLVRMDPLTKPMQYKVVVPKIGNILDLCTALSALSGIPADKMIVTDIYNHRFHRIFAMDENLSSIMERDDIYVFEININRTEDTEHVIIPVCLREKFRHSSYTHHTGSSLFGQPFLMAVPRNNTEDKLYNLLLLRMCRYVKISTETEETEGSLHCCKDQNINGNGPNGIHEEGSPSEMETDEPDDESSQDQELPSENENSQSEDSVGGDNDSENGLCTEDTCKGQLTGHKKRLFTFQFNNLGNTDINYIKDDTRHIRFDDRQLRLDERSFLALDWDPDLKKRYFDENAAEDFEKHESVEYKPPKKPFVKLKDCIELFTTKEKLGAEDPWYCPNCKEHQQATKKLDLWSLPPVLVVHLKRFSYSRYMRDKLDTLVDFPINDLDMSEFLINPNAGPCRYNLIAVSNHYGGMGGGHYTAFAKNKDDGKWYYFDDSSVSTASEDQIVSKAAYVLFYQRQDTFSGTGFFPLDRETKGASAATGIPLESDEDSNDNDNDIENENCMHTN
In short: as §1

[10] = biological target: USP16 (UniProt Q9Y5T5)
Chain of USP16 (Q9Y5T5 whole entry, looked up): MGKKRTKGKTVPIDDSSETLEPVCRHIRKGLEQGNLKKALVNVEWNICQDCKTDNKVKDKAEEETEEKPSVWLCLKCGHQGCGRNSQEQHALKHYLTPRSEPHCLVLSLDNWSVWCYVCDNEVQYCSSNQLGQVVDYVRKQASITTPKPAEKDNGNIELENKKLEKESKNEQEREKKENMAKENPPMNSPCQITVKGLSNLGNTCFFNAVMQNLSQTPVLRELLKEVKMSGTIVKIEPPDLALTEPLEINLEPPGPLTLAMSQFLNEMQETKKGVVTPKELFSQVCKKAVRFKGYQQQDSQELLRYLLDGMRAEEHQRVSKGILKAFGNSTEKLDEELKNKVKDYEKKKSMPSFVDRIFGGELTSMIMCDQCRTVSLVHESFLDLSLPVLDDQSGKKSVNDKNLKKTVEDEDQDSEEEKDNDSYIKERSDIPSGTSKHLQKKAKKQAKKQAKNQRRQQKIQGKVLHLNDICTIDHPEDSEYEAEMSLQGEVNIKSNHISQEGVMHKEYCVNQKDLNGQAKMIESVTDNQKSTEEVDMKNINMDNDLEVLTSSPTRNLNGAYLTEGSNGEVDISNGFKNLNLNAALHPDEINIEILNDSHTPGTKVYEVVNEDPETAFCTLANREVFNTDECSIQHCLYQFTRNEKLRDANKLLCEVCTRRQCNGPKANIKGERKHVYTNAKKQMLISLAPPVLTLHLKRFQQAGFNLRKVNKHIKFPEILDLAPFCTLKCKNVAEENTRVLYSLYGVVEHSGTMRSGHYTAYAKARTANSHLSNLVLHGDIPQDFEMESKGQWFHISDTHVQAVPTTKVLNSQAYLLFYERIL
In short: as §1

O=C(CCl)NCCC1=CCCCC1
log2 ratio of Biotin-Ahx-Ub-VS probe labelling [1]: -0.254 | log2 ratio of Biotin-Ahx-Ub-VS probe labelling [2]: -0.269 | log2 ratio of Biotin-Ahx-Ub-VS probe labelling [3]: 0.145 | log2 ratio of Biotin-Ahx-Ub-VS probe labelling [4]: 0.0106 | log2 ratio of Biotin-Ahx-Ub-VS probe labelling [5]: -1.6 (active) | log2 ratio of Biotin-Ahx-Ub-VS probe labelling [6]: 0.284 | log2 ratio of Biotin-Ahx-Ub-VS probe labelling [7]: -0.111 | log2 ratio of Biotin-Ahx-Ub-VS probe labelling [8]: -0.0126 | log2 ratio of Biotin-Ahx-Ub-VS probe labelling [9]: -0.103 | log2 ratio of Biotin-Ahx-Ub-VS probe labelling [10]: -0.0314
